NPC1 prom act – activators of NPC1 promoter | Huh7 NPC1 promoter luciferase reporter, 24 h | Potency, µM (doses to about 9.22 µM), without a hit: at the highest dose activation, usual class: activators | 320,000 tested, 2.4% active; also: % of control where 0% means no effect; nearly all actives have a fitted effect of over 60% in size
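Huh7 reporter cells (NPC1 promoter driving luciferase) are dosed with compound for 24 h at 37 °C, 5% CO2; luciferase detection reagent is then added and luminescence measured after 10 min at ambient temperature.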
FLuc modulator – counter-screen for miR-21 project: firefly luciferase inhibitors or activators; P08659; 360,000 tested, 6.9% active; purified FLuc, Km substrates, luminescence inhibition; AID 588342; Potency, µM (highest dose often 57.5 µM), for inactives: top-dose activity change, negative = inhibition, actives largely listed as inhibitors;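 also: plate controls were vehicle for no effect and reference inhibitor for full effect; nearly all actives have a fitted effect of over 55% in size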
Target sequence (P08659 whole entry, looked up): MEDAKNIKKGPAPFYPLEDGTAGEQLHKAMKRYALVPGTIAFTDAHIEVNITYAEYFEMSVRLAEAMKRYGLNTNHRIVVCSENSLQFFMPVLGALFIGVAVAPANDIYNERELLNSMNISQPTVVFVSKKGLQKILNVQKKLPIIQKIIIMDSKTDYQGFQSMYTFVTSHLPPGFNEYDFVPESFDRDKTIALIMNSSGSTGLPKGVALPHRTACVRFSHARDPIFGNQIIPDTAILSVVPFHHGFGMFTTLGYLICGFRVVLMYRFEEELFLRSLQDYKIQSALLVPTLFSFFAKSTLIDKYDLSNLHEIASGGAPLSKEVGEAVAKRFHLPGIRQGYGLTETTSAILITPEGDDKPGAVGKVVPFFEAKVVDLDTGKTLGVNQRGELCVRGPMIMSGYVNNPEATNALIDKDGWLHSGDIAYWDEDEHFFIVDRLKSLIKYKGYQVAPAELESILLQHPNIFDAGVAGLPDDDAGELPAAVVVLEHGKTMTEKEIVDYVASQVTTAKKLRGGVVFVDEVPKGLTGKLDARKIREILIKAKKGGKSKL
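Purified P. pyralis luciferase (10nM final) with 10uM D-luciferin and 10uM ATP (Km levels) in 50mM Tris acetate pH 7.5, 10mM Mg acetate, 0.01% Tween-20, 0.05% BSA; qHTS 6-point titration, ~60 µM downward; luminescence read.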
ELG1 DNA repair – blocks ELG1-dependent DNA repair in HEK293T cells; HEK293T ELG1-luciferase reporter, luminescence, 16 h; DNA damage induced by 5-fluorouridine; Potency, µM (series often up to 46.1 µM), inactives show top-dose activity change, negative = inhibition, actives largely listed as inhibitors; 330,000 tested, 2.3% active; AID 504467; also: % is scaled to controls: 0 for no effect and ±100 for the full control effect; nearly all actives have a fitted effect of over 55% in size
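HEK293T cells expressing luciferase-tagged ELG1 (2,000/well) received 5-Fluorouridine plus compound or DMSO for 16 hr at 37 °C. Luciferase was read by ONE-Glo luminescence after 30 min at room temperature.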
Rab9 prom act – Rab9 promoter activation; AID 485297; Potency, µM (top dose mostly 9.22 µM), for inactives: top-dose activation, negative = inhibition, most hits filed as activators; 320,000 tested, 2.8% active; Huh7 Rab9 promoter-luciferase reporter, luminescence, 24 h; also: % of control where 0% means no effect; nearly all actives have a fitted effect of over 60% in size
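Huh7 cells stably carrying Rab9 promoter–luciferase reporter, plated 1500 cells/well, compound added after 2 h and incubated 24 h at 37 °C; luciferase luminescence then read after 10 min with detection reagent.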
ELG1 genotoxic – inducers of genotoxicity in HEK293T ELG1-luciferase cells; HEK293T ELG1-luciferase reporter, luminescence, 16 h; 330,000 tested, 1.3% active; Potency, µM (series often up to 46 µM), without a hit: top-dose activity change, positive = activation, usual class: activators; also: % of control where 0% means no effect; nearly all actives have a fitted effect of over 60% in size
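Step 1: seed 2,000 HEK293T ELG1-luciferase cells per well. Step 2: add compound or DMSO, incubate 16 hr at 37 °C. Step 3: ONE-Glo, 30 min at room temperature, read luminescence.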
SMN2 splice up – enhancers of SMN2 splice variant expression; 210,000 tested, 2.8% active; HEK293 SMN2-luciferase splicing reporter, luminescence, 30-36 h; Potency, µM (top dose mostly 46.1 µM), inactives show at the highest dose activity change, positive = activation, actives largely listed as activators; also: % of control where 0% means no effect; nearly all actives have a fitted effect of over 55% in size
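HEK293 cells carry an SMN2 minigene-luciferase reporter in which exon 7 inclusion puts luciferase in frame. Cells were seeded at 2000 cells/well, attached for 10-12 hours, then exposed to compounds for 30-36 hours at 37C before ONE-Glo luminescence.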
Numbers without * were called inactive; ? = inconclusive; · = no result shown; [ ] = remark or other dose. Rows were chosen to be rich in hits. Some 9.2% of all compounds tested hit in one or more screens of this group. Calls follow the shape of the dose curve; as a rule, active = well fitted curve in the direction sought with a large enough effect; inconclusive = small, poorly fitted or top-dose-only effect, or another doubt; inactive = no such curve, though single readings can be large; an effect the other way counts as inactive or inconclusive. Potency is read from the fitted curve at half-maximal effect.

SMILES	NPC1 prom act	FLuc modulator	ELG1 DNA repair	Rab9 prom act	ELG1 genotoxic	SMN2 splice up
COc1cccc2cc(C(=O)NCc3ccco3)c(=O)oc12	-1%	?	?	13%	14%	-22%
O=C(Nc1nc(=O)c2ccccc2s1)c1ccccc1	0%	4.3µM*	?	20%	7.3µM*	43%
COc1ccc(C(=O)Nc2nc3ccccc3s2)cc1OC	1%	-3%	?	-2%	2%	·
O=C(c1cc(-c2ccccc2)nc2ccccc12)N1CCCC1	2%	?	8%	-1%	-6%	·
CCC(Cc1ccccc1)NC(=O)c1csc2c1CCCCC2 (stereo not given)	·	-1%	·	·	·	5%
CCOC(=O)c1sc(NC(=O)c2cc3c(s2)CCC(C)C3)nc1C (stereo not given)	-35%	4.8µM*	?	-30%	10µM*	7%
Cc1ccnc(NC(=O)c2cccc(S(=O)(=O)NCc3ccccc3)c2)c1	-2%	-2%	?	2%	-1%	·
COc1cc(OC)c(OC)cc1/C=N/Nc1nc2ccccc2[nH]1	1%	-14%	?	9%	1%	·
CC(=Nc1ccc(C)cc1C)c1sc2ccccc2c1O	?	0.76µM*	?	3.5µM*	?	11µM*
C/C(=N\NC(=O)c1ccc(F)cc1)c1cccc(NC(=O)c2cccc(F)c2)c1	5%	-18%	-10%	5%	-8%	·
Cc1onc(-c2c(F)cccc2Cl)c1C(=O)OCC(=O)c1c[nH]c2ccccc12	-4%	-8%	23µM*	-3%	-11%	·
COc1ccc(CCNC(=O)c2cc(=O)c3cc(C)c(C)cc3o2)cc1OC	·	-1%	·	·	·	6%
CC(C)(C)c1ccc(-c2nnc(-c3ccccc3NC(=O)c3ccc(F)cc3F)o2)cc1	·	2%	·	·	·	-1%
O=C1CN(C(=S)NC(=O)c2ccccc2[N+](=O)[O-])CCN1	-1%	0%	16%	0%	4%	·
COc1ccc(C)cc1-n1nnnc1SCC(=O)NC1CC1	1%	·	10%	-5%	0%	·
O=C(OCc1ccc(Cl)c(Cl)c1)c1cccnc1Cl	-3%	?	13%	-5%	2%	·
Cc1ccccc1OCCNC(=O)c1ccc2ccccc2n1	?	4.8µM*	?	3.2µM*	21µM*	22µM*
Nc1ccc(C(=O)Nc2cccc3ncccc23)cc1	-7%	-10%	12%	1%	-1%	·
CCSc1ncc(/C=N/Nc2ccc(F)cc2)n1C	?	11µM*	?	?	27%	11µM*
COc1ccc(-c2cc(OC(=O)c3cccc(C)c3)c3c(C)oc(C)c3c(=O)c2)cc1	·	?	·	·	·	33%
COc1cc(OC)c(OC)cc1/C=C1\CC(C)C/C(=C\c2cc(OC)c(OC)cc2OC)C1=O (stereo not given)	-6%	3%	7.3µM*	-8%	-18%	·
CC(C)CC(=O)Nc1ccc2oc(-c3ccncc3)nc2c1	?	15µM*	?	?	14%	4%
CCOc1ccc(OCc2ccc(C(=O)NC(C)C)o2)cc1	?	-18%	?	26%	4%	·
Cc1cc(Nc2ccccc2)n(-c2ccc(C(=O)O)cc2)n1	-4%	-14%	9%	-2%	2%	-1%
COc1ccccc1N(C)S(=O)(=O)c1ccc(C(=O)NCC2CCCCC2)cc1	-1%	-1%	?	1%	-7%	·
SMILES	NPC1 prom act	FLuc modulator	ELG1 DNA repair	Rab9 prom act	ELG1 genotoxic	SMN2 splice up
CC(C)C[C@H](N)C(=O)N[C@H](C(=O)N[C@H](C(=O)N[C@@H](Cc1ccc(O)cc1)C(=O)N1CCC[C@H]1C(=O)N[C@@H](Cc1c[nH]c2ccccc12)C(=O)N[C@H](C(=O)N[C@@H](CCC(N)=O)C(=O)N[C@@H](CCCN=C(N)N)C(=O)O)[C@@H](C)O)C(C)C)C(C)C	·	·	·	·	·	-8%
CCNC(=S)Nc1ccc(N2CCCCC2)cc1	26%	-14%	0%	25%	15%	18µM*
CC(C)(C)c1cc(NC(=O)CSc2nnc(N)s2)n(-c2ccccc2)n1	1%	4%	-16%	-1%	3%	·
CC(C)c1ccc(C(=O)CSc2ncn[nH]2)cc1	?	9.5µM*	?	?	?	29%
COc1ccccc1Oc1ccc(N/C=C/C(=O)c2ccco2)cc1	3.2µM*	5.4µM*	?	1.4µM*	?	11µM*
O=C(Nc1ccccc1F)Nc1ccccc1Br	26%	17µM*	?	-17%	?	13%
CC(NC(N)=O)C(=O)Nc1ccc(Cl)c(S(=O)(=O)Nc2ccc(Cl)cc2)c1 (stereo not given)	-5%	-5%	-1%	-2%	-2%	-1%
CCN(CC)c1ccc(/C=N/Nc2nn[nH]n2)cc1	2%	17µM*	?	2%	6%	·
O=C(c1cc2nc(-c3ccco3)cc(C(F)(F)F)n2n1)N1CCN(c2ccccc2)CC1	0%	0%	?	-7%	-21%	3%
COc1ccccc1OCC(=O)N/N=C1\CCCCc2ccccc21	1%	-17%	?	-2%	-7%	·
COc1cc(NC(=O)c2cnc(N)s2)cc(C(=O)Nc2cccc(C(F)(F)F)c2)c1	13%	12µM*	0%	11%	-3%	·
COc1ccc(OC)c(NC(=O)CSc2nncc3ccc(OC)c(OC)c23)c1	1%	-2%	21µM*	-3%	-11%	·
CCCN(C(=O)c1cc2c(=O)oc3ccccc3c2s1)c1ccccc1C	·	5%	·	·	·	3%
CN(C)c1ccc(/C=C/C=C2/SC(=S)N(c3ccccc3)C2=O)cc1	?	4.8µM*	?	?	14%	-65%
CCOC(=O)c1c(-c2ccccc2)nc2cc(C)ccn12	?	11µM*	?	?	13%	25%
c1ccc(C2=NNC(c3ccccn3)=NN2)nc1	3.5µM*	3.4µM*	?	0.71µM*	?	·
COC(=O)c1sc(-c2ccc(Cl)cc2)cc1NC(=O)CSCC(=O)O	-1%	13µM*	-2%	1%	0%	·
Cc1cc2ccccc2n1CCNC(=O)c1ccccc1	?	21µM*	?	?	5%	-54%
N#Cc1c(-n2ncnc2-c2ccc(Br)cc2)sc2c1CCCCC2	·	1.2µM*	·	·	·	6%
Cc1ccc(CN(C(=O)COc2ccccc2[N+](=O)[O-])c2ccccn2)o1	·	0%	·	·	·	·
c1ccc(CSc2ccc(-c3ccccn3)nn2)nc1	2.8µM*	?	?	2.5µM*	?	11µM*
Cc1nc(NCc2ccco2)c2c3c(sc2n1)CCC3	-14%	2%	-28%	14%	1%	22µM*
